Screening data from PubChem BioAssay.
Sampled rows, rich in hits. Any-hit rate of the full collection: about 19%.
IL-1B inflam inh = blocks inflammasome-driven IL-1 beta release; THP-1 LPS/ATP IL-1B secretion, AlphaLISA, 16 h; hits give low values; activity change, % at 57.5 µM; actives 4.7% (n = 360,000); in the data active means activity change below about -50%; inconclusive means mostly about -30% to -49%
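Secreted IL-1B measured by AlphaLISA bead assay after 16 h compound exposure of THP-1 cells; compounds (final up to 57.5 uM) added 1 h before LPS (250 ng/mL) and ATP (1.25 mM) stimulation; lower signal means less secretion.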
HT1080NT lethal = kills 2HG-producing HT-1080-NT fibrosarcoma cells; Potency, µM (doses to about 46.1 µM), without a hit: at the top dose activity, negative = less viability, hits mostly cytotoxic; HT-1080-NT fibrosarcoma viability, CellTiter-Glo ATP luminescence, 48 h; actives 1.6% (n = 360,000);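 further: NT is the 2HG producing partner of a matched IDH1 knockdown line; potency means the concentration at half of the fitted maximal effect; 0% = DMSO-treated cells and -100% = media-only wells without cells; nearly all actives have a fitted effect of over 55% in size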
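Toxicity toward the 2HG-producing NT line was scored as %Activity, normalised to DMSO and no-cell wells, from CellTiter-Glo luminescence after 48 hours' treatment.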
TDP1 cell noCPT = qHTS for Inhibitors of human tyrosyl-DNA phosphodiesterase 1 (TDP1): qHTS in cells in absence of CPT; DT40 Tdp1-/- hTDP1 cells, no CPT, ATP luminescence, 48 h; Potency, µM (top dose mostly 46.2 µM), inactives show at the highest dose activity change, negative = growth inhibition, usual class: inhibitors; actives 15% (n = 420,000); AID 686978, 2013; further: potency means the concentration at half of the fitted maximal effect; nearly all actives have a fitted effect of over 55% in size
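A cellular qHTS used chicken DT40 cells lacking endogenous Tdp1 but carrying stably transfected human TDP1. Compounds were applied without camptothecin, and cell growth kinetics were judged by ATP-dependent luminescence after ≥48 hr.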
DT40 TDP1 CPT = DT40-hTDP1 cell growth loss with CPT | chicken DT40 Tdp1-/-;hTDP1 cells + 20 nM CPT, ATP luminescence, 48 h | Potency, µM (highest dose often 46.2 µM), for the others: top-dose activity change, negative = growth inhibition, actives largely listed as inhibitors | actives 12% (n = 420,000) | AID 686979; further: potency means the concentration at half of the fitted maximal effect; nearly all actives have a fitted effect of over 55% in size
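Chicken DT40 Tdp1-/- cells complemented with human TDP1, 400 cells/well, exposed to compounds plus 20 nM camptothecin for at least 48 h at 37 C; viability read as ATP content by CellTiter-Glo luminescence.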
HT1080 IDH1KD tx = HT-1080 IDH1 knockdown cell toxicity (counter line); HT-1080 IDH1 knockdown viability, ATP luminescence, 48 h; Potency, µM (doses to about 46.1 µM), inactives show top-dose activity, negative = toxicity, usual class: cytotoxic; actives 2% (n = 360,000); AID 686971;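 further: potency means the concentration at half of the fitted maximal effect; 0% = DMSO wells and -100% = cell-free medium wells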
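In this qHTS, HT-1080 cells depleted of IDH1 are exposed for 48 h at 37 °C to compound titrations. Toxicity is scored from CellTiter-Glo luminescence, with DMSO as full viability and medium alone as none.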
* = called active by the depositor; ? = inconclusive; · = no result given; ! = not active in a repeat; [ ] = remark or other dose. Unless noted, the call rests on the fitted dose curve; in most records, active means well fitted curve in the direction sought with a large enough effect; inconclusive means small, poorly fitted or top-dose-only effect, or another doubt; inactive means no such curve, though single readings can be large; an effect the other way counts as inactive or inconclusive. Unless noted, on the % scale 0 is the no-effect control and ±100 the full control effect.

SMILES	IL-1B inflam inh	HT1080NT lethal	TDP1 cell noCPT	DT40 TDP1 CPT	HT1080 IDH1KD tx
CCN1CCN(S(=O)(=O)c2ccc(Cl)c(C(=O)Nc3ccccc3N3CCOCC3)c2)CC1	-8	-2%	-15%	?	1%
COc1ccc(CCC(=O)Nc2nc(C)c(C(=O)N(C)C)s2)cc1	0	-5%	30%	-8%	-1%
CCNC(=O)/C(C#N)=C/c1c(N2CCN(c3ccccc3)CC2)nc2ccccn2c1=O	20	4%	?	?	1%
CC(CC(=O)Nc1ccc2c(c1)c(=O)n(C)n2-c1ccccc1)c1ccccc1 (configuration not stated)	73	3.7µM*	5.2µM*	5.2µM*	2.9µM*
CCCCSc1nc2c(cnn2-c2ccc(C)c(C)c2)c(=O)[nH]1	27	-4%	-22%	-4%	-2%
COc1ccc(-c2cn(Cc3cccc(OC)c3)nn2)cc1	-16	10%	11µM*!	13µM*!	12%
Cc1cccc(C)c1NC(=O)c1csc([C@H]2C[C@H](O)[C@@H](CO)O2)n1	8	7%	16%	-28%	0%
CCOc1ccc2nc(SCC(=O)NCc3ccc4c(c3)OCO4)[nH]c2c1	7	11%	-22%	?	-12%
COc1ccc(C(C)(O)c2nc(-c3ccccc3)cs2)cc1 (configuration not stated)	37	?	13µM*	18µM*	16µM*
Cc1ccc2nc(N/N=C\c3ccc([N+](=O)[O-])o3)nc(-c3ccccc3)c2c1	-59*	?	?	23µM*	10%
COc1ccc(-c2csc(NC3=NCCCCC3)n2)cc1	-4	12%	2%	-4%	6%
CC(C)CCn1c(-c2nonc2N)nc2ccccc21	14	?	?	13µM*	?
CCCCNC(=O)C[C@@H]1C[C@@]2(C(=O)OC)CC(C)(C)CC=C2N(Cc2cccc3ccccc23)C1=O	-10	-27%	?	?	?
Cc1ccc(NC(=O)C2CCN(S(=O)(=O)c3ccc4c(c3)OCCCO4)CC2)nc1	-15	?	?	?	-14%
COc1ccc2nc(-c3cccc(N)c3)[nH]c2c1	-28	-17%	23µM*	?	-8%
O=C(Nc1nnc(COc2ccccc2F)s1)Nc1ccccc1F	-10	?	21µM*	?	?
O=C(c1ccc2snnc2c1)N1CCN(c2ccccn2)CC1	-85*	-1%	-9%	-4%	-3%
O=C(CSc1ccc(Cl)cc1)Nc1ccc(N2CCN(c3ccccc3)CC2)c(F)c1	15	18%	?	?	2%[9.24 µM]
Cc1cccc(C)c1NC(=O)C1(C)CN(S(C)(=O)=O)CC(=O)N1CCc1ccc(O)cc1 (configuration not stated)	-22	20%	9%	27%	5%
CCOC(=O)C1CCCN(C(=O)COc2ccc(C(=O)c3ccccc3)cc2)C1 (configuration not stated)	9	-10%	23µM*	23µM*	-15%
O=C1[C@@H]2Cc3c([nH]c4ccccc34)C(c3ccccc3)N2C(=O)CN1C1CCN(Cc2ccccc2)CC1 (some centres not stated)	-66*	?	16µM*	16µM*	?
CCCCC(=O)NC(=S)Nc1cc(C(=O)O)ccc1OC	0	-3%	-5%	-4%	1%
C/C(=N\NC(=O)c1ccccn1)c1ccc(Cl)cc1	·	8%	-23%	9%	4%
CCS(=O)(=O)c1ncc(N(Cc2ccccc2)Cc2ccco2)c(C(=O)Nc2ccc(C)c(C)c2)n1	·	·	12µM*	21µM*	·
CN(C)c1nc(/C=C(\C#N)C(N)=O)c(Cl)n1-c1ccc(F)cc1	-98*	10%	21µM*	16µM*	2%
O=C(Nc1cccc(S(=O)(=O)N2CCCCCC2)c1)c1ccc(Cl)nc1	?	-9%	15µM*	18µM*	-27%
COc1cccc(N2CCN(C(=O)c3ccccc3SCC(=O)NCc3ccco3)CC2)c1	-15	-1%	?	?	-1%
Cc1cccc(N2CCN(C(=O)CNC(=O)c3cccc([N+](=O)[O-])c3)CC2)c1C	-8	-15%	18µM*	?	-9%
